# Inconclusive results are not listed. Values without a mark were called inactive. Calls of active or inactive are those of the source. Calls follow the shape of the dose curve; as a rule, active = well fitted inhibition curve with a large enough effect; inconclusive = small, poorly fitted or top-dose-only effect; inactive = flat fitted curve, though single readings scatter.
# Experiment: qHTS profiling for inhibitors of Plasmodium falciparum proliferation (AID 504749); also: nearly all actives have a fitted effect of over 60% in size;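 as to activity, negative = inhibition: 0% = DMSO vehicle and full inhibition = artemisinin control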
# Conditions: P. falciparum in erythrocytes, SYBR Green DNA, 72 h
# Outline: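 In a 72 h erythrocytic culture (37 C, humidified, 5% CO2) at 2.5% hematocrit and 0.3% starting parasitemia, compounds were tested; SYBR Green I in detergent lysis buffer stained parasite DNA overnight.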
# [1] = at 28.7 µM (top of the series), parasite line A
# [2] = at 28.7 µM (top of the series), parasite line B
# [3] = at 12.8 µM (top of the series), parasite line A
# [4] = at 12.8 µM (top of the series), parasite line B
# Potency is read from the fitted curve at half-maximal effect.
structure (smiles),measurement,setting,value
Oc1cc(O)cc(O)c1,"activity, negative = inhibition",[1],0.686%
same,"activity, negative = inhibition",[2],-2.93%
CCCCC,"activity, negative = inhibition",[1],7.05%
same,"activity, negative = inhibition",[2],20.9%
C=CCN1CCCC1CNC(=O)c1cc(S(N)(=O)=O)cc(OC)c1OC (stereo not drawn),"activity, negative = inhibition",[1],-0.688%
same,"activity, negative = inhibition",[2],8.33%
O=C(O)Cc1cc(I)c(Oc2ccc(O)c(I)c2)c(I)c1,"activity, negative = inhibition",[3],1.81%
same,"activity, negative = inhibition",[4],6.07%
Cc1ncc(C[n+]2csc(CCOP(=O)(O)OP(=O)(O)O)c2C)c(N)n1,"activity, negative = inhibition",[1],-0.174%
same,"activity, negative = inhibition",[2],5.83%
CN[C@@H]1[C@H](O[C@H]2[C@H](O[C@H]3[C@H](O)[C@@H](O)[C@H](N=C(N)N)[C@@H](O)[C@@H]3N=C(N)N)O[C@@H](C)[C@]2(O)C=O)O[C@@H](CO)[C@H](O)[C@H]1O,"activity, negative = inhibition",[1],5.41%
same,"activity, negative = inhibition",[2],15.5%
C[C@H](N)C(=O)N[C@@H](C)P(=O)(O)O,"activity, negative = inhibition",[1],12.4%
same,"activity, negative = inhibition",[2],10.4%
CC(=O)[C@H]1CC[C@H]2[C@@H]3C=CC4=CC(=O)CC[C@@]4(C)[C@H]3CC[C@]12C,"activity, negative = inhibition",[3],0.59%
same,"activity, negative = inhibition",[4],-8.1%
COc1cc2c(cc1OC)[C@@H](Cc1cc(OC)c(OC)c(OC)c1)[N+](C)(CCCOC(=O)CC/C=C/CCC(=O)OCCC[N+]1(C)CCc3cc(OC)c(OC)cc3[C@H]1Cc1cc(OC)c(OC)c(OC)c1)CC2 (stereo partly drawn),"activity, negative = inhibition",[1],0.013%
same,"activity, negative = inhibition",[2],-1.97%
CCC(C(=O)NC(N)=O)c1ccccc1 (stereo not drawn),"activity, negative = inhibition",[1],-3.47%
same,"activity, negative = inhibition",[2],11.3%
Nc1nccs1,"activity, negative = inhibition",[1],12.4%
same,"activity, negative = inhibition",[2],11.4%
CC(/C=C/C=C(\C)C(=O)O[C@@H]1O[C@H](CO[C@@H]2O[C@H](CO)[C@@H](O)[C@H](O)[C@H]2O)[C@@H](O)[C@H](O)[C@H]1O)=C\C=C\C=C(C)\C=C\C=C(/C)C(=O)O[C@@H]1O[C@H](CO[C@@H]2O[C@H](CO)[C@@H](O)[C@H](O)[C@H]2O)[C@@H](O)[C@H](O)[C@H]1O,"activity, negative = inhibition",[1],7.84%
same,"activity, negative = inhibition",[2],-1.1%
O=P(O)(O)OC[C@H](O)CO,"activity, negative = inhibition",[1],-1.1%
same,"activity, negative = inhibition",[2],9.77%
CCCCCCOC(=O)c1cccnc1,"activity, negative = inhibition",[1],6.05%
same,"activity, negative = inhibition",[2],-29.8%
Cc1cc(C(=O)NCCc2ccc(S(=O)(=O)NC(=O)NN3CCCCCC3)cc2)no1,"activity, negative = inhibition",[1],7.09%
same,"activity, negative = inhibition",[2],6.94%
C[C@H](CCCC(C)(C)O)[C@H]1CC[C@H]2[C@@H]3CC=C4C[C@@H](O)CC[C@]4(C)[C@H]3CC[C@]12C,"activity, negative = inhibition",[1],13.3%
same,"activity, negative = inhibition",[2],17.1%
CN(C)CCCSc1ccccc1NC(=O)/C=C/c1ccccc1,"activity, negative = inhibition",[1],13.3%
same,"activity, negative = inhibition",[2],3.42%
ClC(Cl)Cl,"activity, negative = inhibition",[1],5.74%
same,"activity, negative = inhibition",[2],10.9%
CN(C)C=Nc1c(I)cc(I)c(CCC(=O)O)c1I,"activity, negative = inhibition",[1],0.723%
same,"activity, negative = inhibition",[2],1.95%
CCCCCCCCCCCCCC(=O)OCC(COP(=O)([O-])OCC[N+](C)(C)C)OC(=O)CCCCCCCCCCCCC (stereo not drawn),"activity, negative = inhibition",[1],4.09%
same,"activity, negative = inhibition",[2],-2.15%
CCOC(=S)SSC(=S)OCC,"activity, negative = inhibition",[1],12.6%
same,"activity, negative = inhibition",[2],-0.533%
COC(=O)CC[C@H](N)C(=O)O,"activity, negative = inhibition",[1],18.1%
same,"activity, negative = inhibition",[2],11.5%
CCCCC[C@H](O)/C=C/[C@H]1[C@H](O)CC(=O)[C@@H]1C/C=C\CCCC(=O)O,"activity, negative = inhibition",[1],7.21%
same,"activity, negative = inhibition",[2],0.0897%
O=C(O)CCC/C=C\C[C@@H]1[C@@H](/C=C/[C@@H](O)COc2cccc(C(F)(F)F)c2)[C@H](O)C[C@@H]1O,"activity, negative = inhibition",[1],-5.12%
same,"activity, negative = inhibition",[2],-7.34%
Cc1ccc(S(=O)(=O)NCl)cc1,"activity, negative = inhibition",[1],-0.743%
same,"activity, negative = inhibition",[2],4.28%
COC(=O)C(CN)c1c[nH]c2ccc(OC)cc12 (stereo not drawn),"activity, negative = inhibition",[1],-3.75%
same,"activity, negative = inhibition",[2],-2.84%
CC(C)OC(=O)Nc1ccc2nc(-c3cscn3)[nH]c2c1,"activity, negative = inhibition",[1],1.15%
same,"activity, negative = inhibition",[2],-9.28%
CN1c2c(nc(N)[nH]c2=O)NCC1CNc1ccc(C(=O)NC(CCC(=O)O)C(=O)O)cc1 (stereo not drawn),"activity, negative = inhibition",[1],2.92%
same,"activity, negative = inhibition",[2],-8.81%
COC(=O)[C@@H](N)CS,"activity, negative = inhibition",[1],-8.41%
same,"activity, negative = inhibition",[2],10.4%
CCCCO,"activity, negative = inhibition",[1],5.51%
same,"activity, negative = inhibition",[2],16.3%
CCOc1cc(-c2nccc3cc(OC)c(OC)cc23)cc(OCC)c1OCC,Potency,parasite line A,8.91 µM (active)
same,Potency,parasite line B,11.2 µM (active)
FC(F)(F)COCC(F)(F)F,"activity, negative = inhibition",[1],12.5%
same,"activity, negative = inhibition",[2],-2.69%
FCOC(C(F)(F)F)C(F)(F)F,"activity, negative = inhibition",[1],11.2%
same,"activity, negative = inhibition",[2],-2.57%
CC(C)[C@H](N)C(=O)OCC(CO)OCn1cnc2c(=O)[nH]c(N)nc21 (stereo partly drawn),"activity, negative = inhibition",[1],14.7%
same,"activity, negative = inhibition",[2],6.07%
Oc1ccc(Cl)c2c1CCC2,"activity, negative = inhibition",[1],6.7%
same,"activity, negative = inhibition",[2],4.51%
O=C(CCCCCCCCCCCCC1CCCC1)Nc1ccc(S(=O)(=O)c2ccc(NC(=O)CCCCCCCCCCCCC3CCCC3)cc2)cc1,"activity, negative = inhibition",[1],-2.51%
same,"activity, negative = inhibition",[2],13.1%
NCCO/C=C/[C@H](N)C(=O)O,"activity, negative = inhibition",[1],6.56%
same,"activity, negative = inhibition",[2],15.6%
CC(O)CN(C)C (stereo not drawn),"activity, negative = inhibition",[1],11.7%
same,"activity, negative = inhibition",[2],-4.96%
CC(C)C1=CC2=CC[C@@H]3[C@](C)(CCC[C@@]3(C)C(=O)O)[C@H]2CC1,"activity, negative = inhibition",[1],-4.25%
same,"activity, negative = inhibition",[2],-11.9%
CC(=O)N[C@@H]1C(O[C@H]2O[C@H](C(=O)O)C(O)[C@H](O)[C@H]2O)[C@H](O)[C@@H](CO)O[C@H]1O[C@@H]1C(C(=O)O)O[C@@H](O[C@H]2[C@H](O)[C@@H](CO)OC(O)[C@@H]2NC(C)=O)[C@H](O)[C@H]1O (stereo partly drawn),"activity, negative = inhibition",[1],0.279%
same,"activity, negative = inhibition",[2],2.2%
Cc1c(C)c2c(c(C)c1OC(=O)CCC(=O)O)CC[C@@](C)(CCC[C@H](C)CCC[C@H](C)CCCC(C)C)O2,"activity, negative = inhibition",[1],-10.9%
same,"activity, negative = inhibition",[2],4.87%
CSCCC(N)C(=O)O (stereo not drawn),"activity, negative = inhibition",[1],6.14%
same,"activity, negative = inhibition",[2],15.2%
CS(=O)(=O)c1ccc([C@@H](O)[C@@H](COC(=O)CN)NC(=O)C(Cl)Cl)cc1,"activity, negative = inhibition",[1],-27.9%
same,"activity, negative = inhibition",[2],-23.7%
CCCc1nc(C(C)(C)O)c(C(=O)OCc2oc(=O)oc2C)n1Cc1ccc(-c2ccccc2-c2nn[nH]n2)cc1,"activity, negative = inhibition",[1],-15.7%
same,"activity, negative = inhibition",[2],-20.3%
O=C(CCCN1CCC(C(=O)c2ccc(F)cc2)CC1)c1ccc(F)cc1,"activity, negative = inhibition",[1],-20.7%
same,"activity, negative = inhibition",[2],15.1%
NCC[C@H](O)C(=O)N[C@@H]1C[C@H](N)[C@@H](O[C@H]2O[C@H](CN)[C@@H](O)[C@H](O)[C@H]2O)[C@H](O)[C@H]1O[C@H]1O[C@H](CO)[C@@H](O)[C@H](N)[C@H]1O,"activity, negative = inhibition",[1],2.54%
same,"activity, negative = inhibition",[2],0.715%
O=[n+]1ccn([O-])c2ccccc21,"activity, negative = inhibition",[1],14.9%
same,"activity, negative = inhibition",[2],3.55%
Nc1ncnc2c1ncn2[C@H]1CC[C@@H](CO)O1,"activity, negative = inhibition",[1],5.25%
same,"activity, negative = inhibition",[2],9.47%
FC(F)(F)C(F)(F)C(F)(F)C(F)(F)C(F)(F)C(F)(F)F,"activity, negative = inhibition",[1],2.24%
same,"activity, negative = inhibition",[2],2.03%
[O-][N+](=Nc1ccccc1)c1ccccc1,"activity, negative = inhibition",[1],-5.95%
same,"activity, negative = inhibition",[2],-6.73%
CC(C)c1ncc([N+](=O)[O-])n1C,"activity, negative = inhibition",[1],8.33%
same,"activity, negative = inhibition",[2],4.53%
C=CCCCCCCCCC(=O)OC,"activity, negative = inhibition",[1],-4.4%
same,"activity, negative = inhibition",[2],10.1%
C=C(C)C1CC=C(C)CC1 (stereo not drawn),"activity, negative = inhibition",[1],7.1%
same,"activity, negative = inhibition",[2],5.88%
CCC(C)[C@@H](N)C(=O)O (stereo partly drawn),"activity, negative = inhibition",[1],11.4%
same,"activity, negative = inhibition",[2],24.4%
FC(F)(F)C(F)(F)C(F)(F)C(F)(F)C(F)(F)F,"activity, negative = inhibition",[1],11%
same,"activity, negative = inhibition",[2],17.9%
O=C(OC1C[C@@H]2CC3C[C@H](C1)N2CC3=O)c1c[nH]c2ccccc12 (stereo partly drawn),"activity, negative = inhibition",[1],-11.9%
same,"activity, negative = inhibition",[2],-12.9%
Cc1cc(C)c(NC(=O)C[C@H](CC(=O)O)c2cccc3ccccc23)c(C(=O)N2CCC3(CCCC3)CC2)c1,"activity, negative = inhibition",[1],4.74%
same,"activity, negative = inhibition",[2],-1.81%
CN1CCc2c(c3ccccc3n2Cc2ccccc2)C1,"activity, negative = inhibition",[3],-0.349%
same,"activity, negative = inhibition",[4],-7.12%
CC1CCCCN1CCCOC(=O)c1ccccc1 (stereo not drawn),"activity, negative = inhibition",[1],3.84%
same,"activity, negative = inhibition",[2],9.27%
O=C(O)c1ccc(OCCn2ccnc2)cc1,"activity, negative = inhibition",[1],13.9%
same,"activity, negative = inhibition",[2],6.25%
CCCCCCCCCCCC(=O)N(CCO)CCO,"activity, negative = inhibition",[1],-3.5%
same,"activity, negative = inhibition",[2],9.6%
CC1CC(O)CC(C)(C)C1 (stereo not drawn),"activity, negative = inhibition",[1],-1.2%
same,"activity, negative = inhibition",[2],7.51%
CC12CCC(C[N+](C)(CCC[N+](C)(C)C)C1)C2(C)C (stereo not drawn),"activity, negative = inhibition",[1],7.03%
same,"activity, negative = inhibition",[2],18.6%
O=C1NCCN1c1ncc([N+](=O)[O-])s1,"activity, negative = inhibition",[3],-20%
same,"activity, negative = inhibition",[4],-14.4%
CC(=O)Oc1cc(C(F)(F)F)ccc1C(=O)O,"activity, negative = inhibition",[3],7.13%
same,"activity, negative = inhibition",[4],12.5%
COc1cc(NCCCC(C)N)c2ncccc2c1 (stereo not drawn),Potency,parasite line A,2 µM (active)
same,Potency,parasite line B,0.891 µM (active)
CSc1nc2cc(Oc3cccc(Cl)c3Cl)c(Cl)cc2[nH]1,Potency,parasite line A,3.98 µM (active)
same,Potency,parasite line B,11.2 µM (active)
CC(C)CCCC(C)NC(C)C (stereo not drawn),"activity, negative = inhibition",[1],-16.1%
same,"activity, negative = inhibition",[2],-1.21%
NCC(O)CC(=O)O (stereo not drawn),"activity, negative = inhibition",[1],13%
same,"activity, negative = inhibition",[2],3.91%
